Screens (PubChem BioAssay)
An excerpt weighted towards active compounds, which were near 27% of everything screened.
CYP2C19 inh = inhibitors of human CYP2C19; P33261; CYP2C19 Supersomes, luciferin-H EGE luminescence, 30 min; inhibition, % at 5 µM; 96,000 tested, 21% active;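 active = CYP2C19 inhibition above a set limit at 5 µM in the primary screen, cut at about 50% in these data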;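 also: plate controls were negative control wells for no effect and 2.5 mM tranylcypromine positive control for full effect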
CYP2C9 activ = activators of human CYP2C9. AID 1024. P11712. activation factor at 5 µM. recombinant CYP2C9, luciferin-H conversion, luminescence; active compounds read high; factor 1 = untreated enzyme, 0 = blocked. 96,000 tested, 1.4% active;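 active = activation factor of 2 or more for CYP2C9 at a 5 µM dose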;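 also: 0 = sulfaphenazole-blocked wells and 1 = vehicle-only wells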
sEH act = activators of human soluble epoxide hydrolase. purified human sEH enzymatic activity, activator screen. 91,000 tested, 0.04% active. activation, % at 2 µM. AID 717. P34913; in the data active = activation above about 37%
Target sequence (P34913 whole entry, looked up): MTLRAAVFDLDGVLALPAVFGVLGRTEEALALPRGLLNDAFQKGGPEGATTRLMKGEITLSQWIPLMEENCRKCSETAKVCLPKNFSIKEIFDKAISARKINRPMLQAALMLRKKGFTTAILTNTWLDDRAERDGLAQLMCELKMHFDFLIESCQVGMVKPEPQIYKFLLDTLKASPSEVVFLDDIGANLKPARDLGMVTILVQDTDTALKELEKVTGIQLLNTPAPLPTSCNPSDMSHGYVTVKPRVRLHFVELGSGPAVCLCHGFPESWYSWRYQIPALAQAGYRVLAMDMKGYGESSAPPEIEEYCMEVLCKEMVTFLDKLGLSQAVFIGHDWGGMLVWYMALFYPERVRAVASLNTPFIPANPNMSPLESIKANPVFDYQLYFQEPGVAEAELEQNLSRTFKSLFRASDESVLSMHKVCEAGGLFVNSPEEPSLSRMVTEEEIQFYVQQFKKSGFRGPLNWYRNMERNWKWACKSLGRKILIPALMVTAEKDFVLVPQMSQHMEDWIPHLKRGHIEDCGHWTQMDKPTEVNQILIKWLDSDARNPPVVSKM
sEH inh = inhibitors of human soluble epoxide hydrolase; P34913; recombinant human sEH enzymatic activity assay; inhibition, % at 2 µM; 91,000 tested, 0.34% active; in the data active = inhibition above about 80%
CYP2C9 inhib = inhibitors of human CYP2C9 | P11712 | CYP2C9 Supersomes, luciferin-H conversion, luminescence | inhibition, % at 5 µM | 96,000 tested, 20% active;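 active = blocking of liver enzyme CYP2C9 beyond about 50% at 5 µM, limit read from the data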
CYP2C19 act = increases human CYP2C19 enzyme activity. recombinant CYP2C19, luciferin-H EGE luminescence; active compounds read high; 0 = fully inhibited enzyme, 1 = untreated enzyme. activation factor at 5 µM. 96,000 tested, under 10 active. P33261;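 active = activation factor of at least 2 at 5 µM in the primary screen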;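 also: 0 = wells with 2.5 mM tranylcypromine and 1 = vehicle-only wells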
The depositor's hits bear a star; nt = no result shown.

SMILES	CYP2C19 inh	CYP2C9 activ	sEH act	sEH inh	CYP2C9 inhib	CYP2C19 act
Cc1cc(=O)[nH]c2c1c(C)nn2-c1ccccc1	3	0.9	nt	nt	6	1
COC1(OC)N=C(N)C2(C#N)C(c3ccc(F)cc3)C12C#N (stereo not given)	52*	0.9	nt	nt	10	0.5
Cc1ccc(-c2cn3c(=O)cc(C)[nH]c3n2)cc1	20	0.8	0	1	15	0.8
CCC(Sc1nc(C)cc(=O)[nH]1)C(=O)Nc1nc(-c2ccccc2)cs1 (stereo not given)	71*	0.1	3	-1	88*	0.3
COC(=O)CSc1nc(-c2ccccc2)c2c(c1C#N)CCCC2	97*	0.3	1	-1	69*	0
CCC(=O)OCCNc1cc(Sc2nc3ccccc3s2)c2nonc2c1[N+](=O)[O-]	31	0.5	-3	2	54*	0.7
Cc1ccc(S(=O)(=O)Oc2ccc(C3C4=C(CCCC4=O)OC4=C3C(=O)CCC4)cc2)cc1	1	1	-5	6	-2	1
Cn1cc(/C=N/n2cnc3scc(-c4ccccc4)c3c2=O)c2ccccc21	12	0.6	-6	5	42	0.9
CC(C(=O)NC1CCCC1)N(Cc1ccc2c(c1)OCO2)C(=O)c1snc(C(N)=O)c1N (stereo not given)	99*	0.2	-1	-1	82*	0
CCCCOc1ccc(-c2nnn(C(C)(C)C(=O)OC)n2)cc1	42	0.4	-5	9	57*	0.6
Cc1nc2ncnn2c(C)c1Cc1ccc(Cl)cc1	95*	0.3	-8	8	73*	0
CN(C)C(CN1C(=O)C2CC=CCC2C1=O)c1cn(C)c2ccccc12 (stereo not given)	29	0.9	-11	13	8	0.7
Cc1ccc(NC(=O)C2CCCN(S(=O)(=O)c3cnc[nH]3)C2)cc1F (stereo not given)	94*	0.1	-37	37	87*	0.1
Cc1ccc(CSCCNS(C)(=O)=O)cc1	21	0.8	-4	4	20	0.8
CCOc1ccc(N2CC(C(=O)N3CCc4ccccc4C3)CC2=O)cc1 (stereo not given)	-6	0.5	-8	10	47	1.1
Cc1ccc(S(=O)(=O)N2CCCC2C(=O)Nc2nc3ccccc3s2)cc1 (stereo not given)	97*	0.1	17	-14	86*	0
CCOC(=O)C1CCCN(C(=O)c2cc3c(-c4cccc(OC)c4)nn(C)c3s2)C1 (stereo not given)	37	0.3	2	-4	68*	0.6
CCCCN(CCCC)Cc1cc2ccccc2c2c1COC2	4	0.7	1	-1	29	1
Cc1nc(SCC(=O)NC(C)c2ccccc2)c2oc3ccccc3c2n1 (stereo not given)	64*	0.2	-26	26	80*	0.4
O=C(CSc1nc(-c2ccccc2)cc(C(F)(F)F)n1)NCc1ccco1	8	0.7	-6	8	26	0.9
COc1cccc(CNc2ncnc3cc(OC)c(OC)cc23)c1	13	1.5	9	-7	-47	0.9
COc1ccc(OC)c(-c2nnc(-c3ccc(C)o3)o2)c1	44	1	-4	4	1	0.6
CCOc1cc(Br)c(C(=O)O)cc1OC	-14	1.1	-1	3	-6	1.1
O=c1oc2ccccc2n1CSC1=NCCS1	88*	0.6	-11	10	45	0.1
COc1ccccc1CCNC(=O)c1ccc(C)o1	68*	1.1	nt	nt	-11	0.3
SMILES	CYP2C19 inh	CYP2C9 activ	sEH act	sEH inh	CYP2C9 inhib	CYP2C19 act
COc1ccc(-c2cc(C(F)(F)F)nc(SCC(=O)NCc3cccs3)n2)cc1	-12	0.6	-19	17	40	1.1
COC(=O)C1(C(=O)OC)NOC2C(=O)N(c3ccc(Cl)cc3Cl)C(=O)C21 (stereo not given)	4	1.1	-6	7	-7	1
CN1OC2C(=O)N(c3ccccc3)C(=O)C2C1c1ccc(F)cc1 (stereo not given)	24	1	24	-27	-1	0.8
Cc1cccc(C)c1OCC(=O)N1CC2(C)CC1CC(C)(C)C2 (stereo not given)	61*	1.2	-6	8	-22	0.4
CC1(C)C(=O)N(OCc2ccccc2)C(C)(C)C(=O)N1OCc1ccccc1	57*	0.6	3	-1	36	0.4
Cc1ccc(CN2C(=O)CCC2C(=O)NCCN(CC(C)C)CC(C)C)cc1 (stereo not given)	8	0.7	nt	nt	27	0.9
